# Source: PubChem BioAssay (Tox21)
# Results filed as inconclusive are left out. Unmarked numbers belong to inactive results. Calls of active or inactive are those of the source. Calls come from the whole dose curve; as a rule, active = well fitted activation curve with a large enough effect in the repeat runs; inconclusive = weak or mixed curves; inactive = flat fitted curve, though single readings scatter.
# Test: A CellTox Green Cytotoxicity Assay to monitor cytotoxicity in HEK293 cells - 8 hour (AID 1224884); note: nearly all actives have a fitted effect of over 35% in size
# Settings: CellTox Green fluorescence; series mostly up to 76.8 µM; cytotoxicity increase: at the top concentration
# From the text: National Center for Advancing Translational Sciences [NCATS]
# NIH Chemical Genomics Center [NCGC]
# U.S. Environmental Protection Agency [EPA]
# National Institutes of Environmental Health Sciences [NIEHS]
# National Toxicology Program [NTP]
# Cell-based models are critical for drug discovery. Determining the natural cytotoxic effects resulting from test compounds is an essential research activity. A CellTox Green Cytotoxicity Assay to monitor cytotoxicity in real time of continues cell culture during 40 hours of the compound treatment was used to screen Tox21 10K library compounds in Hek293 cells. CellTox Green Cytotoxicity Assay is a nonlytic, homogeneous, biofluorescent method to measure cytotoxicity in cell culture after experimental manipulation. The assay system uses a proprietary asymmetric cyanine dye that is excluded from viable cells but preferentially stains the dead cell's DNA. […] Viable cells produce no appreciable increases in fluorescence. Therefore, the fluorescence signal produced by the binding interaction with dead cell DNA is proportional to cytotoxicity.
# The mixture of Hek293 cell suspension and reagents were dispensed at 600cells/6 ul/well in 1536-well tissue culture treated black solid bottom plates using a Multidrop dispenser. After the assay plates were incubated at a 37 C/5% CO2 incubator for 5 hours, 23 nL of compounds dissolved in DMSO, positive and negative controls was transferred to the assay plate by a pintool work station. The plates were incubated at 37 C for 40 hours. The fluorescence intensity were measured at 0h, 8h, 16h, 24h, 32h and 40h time points using ViewLux plate reader during compound treatment.
# % is set by controls: 0 for no effect and ±100 for the full control effect; potency is the fitted concentration of half-maximal effect.
SMILES,cytotoxicity increase,Potency
CC(N=C(NC#N)Nc1ccncc1)C(C)(C)C (stereo not given),-3.63% [at 35.3 µM],
C[C@@H](O)[C@H](N)C(=O)O,-5.26% [at 15.8 µM],
Fc1ccc(C(c2ccc(F)cc2)N2CCNCC2)cc1,-4.34% [at 35.3 µM],
CCC(CC)(CC(=O)Nc1cccc(/C=C/c2nc(C3CCC3)cs2)c1)C(=O)O,5.17% [at 35.3 µM],
C#C[C@]1(OC(C)=O)CC[C@H]2[C@@H]3CCC4=C[C@@H](OC(C)=O)CC[C@@H]4[C@H]3CC[C@@]21C,29.4% [at 35.3 µM],
CCCCC/C=C\C/C=C\CCCCCCCC(=O)O,,inactive
COC(C)=O,-7.23%,
OC[C@@H](O)[C@@H](O)CO,-3.66%,
O=C1CCc2cc(OCCCCc3nnnn3C3CCCCC3)ccc2N1,-20.2% [at 35.3 µM],
CC1(C)[C@@H](O)CC[C@]2(C)[C@H]3C(=O)C=C4[C@@H]5C[C@@](C)(C(=O)O)CC[C@]5(C)CC[C@@]4(C)[C@]3(C)CC[C@@H]12,-1.06%,
CCn1c2ccccc2c2cc([N+](=O)[O-])ccc21,-0.822%,
O=C(O)c1cccc(C(F)(F)F)c1,-6.32%,
O=c1[nH]c2ccccc2n1CCCN1CCN(C(c2ccccc2)c2ccccc2)CC1,-11.7% [at 35.3 µM],
CCCCCCCC/C=C\CCCCCCCCN,,23.9 µM (active)
CCCCCCCCCCCCOCCOCCOCCOCCOCCOCCOCCOCCOCCO,,16.9 µM (active)
Cc1cc(-n2nc3ccc(Cl)cc3n2)c(O)c(C(C)(C)C)c1,-17.7% [at 35.3 µM],
Cc1ccc(-c2ccccc2)cc1,20.6%,
CC(C)=CCNc1ncnc2c1ncn2[C@@H]1O[C@H](CO)[C@@H](O)[C@H]1O,-8.9% [at 35.3 µM],
CCCCC(CC)CN1CN(CC(CC)CCCC)CC(C)(N)C1 (stereo not given),,15.1 µM (active)
CCCCOC(=O)CC,-4.08%,

SMILES,cytotoxicity increase,Potency
c1ccc(SSc2ccccc2)cc1,-8.71%,
CNC(=O)c1ccccc1Sc1ccc2c(/C=C/c3ccccn3)n[nH]c2c1,14.7% [at 35.3 µM],
C=Cc1ccccc1C=C,-6.59% [at 200 µM],
C1CCC(SSC2CCCCC2)CC1,7.85%,
Cc1ccc(C(C)C)cc2c(C)ccc1-2,2.51% [at 35.3 µM],
CC(C)(c1cc(Br)c(OCC(Br)CBr)c(Br)c1)c1cc(Br)c(OCC(Br)CBr)c(Br)c1 (stereo not given),13.3% [at 35.3 µM],
C=CC(C)(CCC=C(C)C)OC=O (stereo not given),4.86%,
CCN(CCN)c1cccc(C)c1,14.9%,
Sc1nc2ccccc2s1,-7.77%,
Cc1cc(C)c(/C=C2\C(=O)Nc3ccccc32)[nH]1,,16.9 µM (active)
COC(=O)C1=C(C)NC(C)=C(C(=O)OCCN2CCN(C(c3ccccc3)c3ccccc3)CC2)C1c1cccc([N+](=O)[O-])c1 (stereo not given),-2.09% [at 35.3 µM],
NC(=S)NC(N)=S,6.65%,
COc1cc(/C=C/c2ccccc2)oc(=O)c1,-4.01%,
O=C(O)c1cc(N=Nc2ccc([N+](=O)[O-])cc2)ccc1O,-1.06%,
COc1ccc(NC(=O)CC(C)=O)cc1,4.87%,
Cc1cccc2cccnc12,-0.418%,
COC1=C(OC)C(=O)C(CCCCCCCCCCO)=C(C)C1=O,6.69% [at 35.3 µM],
CC1(C)CCC[C@]2(C)[C@H]3CC(=O)O[C@]3(C)CC[C@@H]12,14.7%,
CCCCCC(C)OC(=O)COc1ccc(Cl)c2cccnc12 (stereo not given),15.8%,
C[C@H]1NCc2cc(-c3ccc4c(=O)c(C(=O)O)cn(C5CC5)c4c3OC(F)F)ccc21,-4.13% [at 15.8 µM],
